Test results: PubChem BioAssay (NCATS)
“And” between values parts separate entries of the source, which are not always exact repeats. Identical values can stand only once. Records with an inconclusive call do not appear. Where a call stands in place of a potency, no number is given. The source made the active and inactive calls.

Test system: not listed separately
Assay: qHTS assay for small molecule agonists of the antioxidant response element (ARE) signaling pathway (AID 651741; active means well fitted activation curve with a large enough effect in the signal ratio; the % refers to the signal ratio; further: potency means the concentration at half of the fitted maximal effect)
Conditions: HepG2 ARE-bla reporter, beta-lactamase FRET ratio, 16 h; series mostly up to 96 µM
How it was run: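 Reporter: beta-lactamase under ARE, stably in HepG2. Exposure: 16 h, 37 C, compounds delivered in DMSO by pin tool after 5 h cell preincubation. Readout: FRET substrate fluorescence after 2 h at RT.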
With `Cn1c(=O)c2[nH]cnc2n(C)c1=O` the Potency was “inactive”.
With `Nc1ccn([C@H]2CC[C@@H](CO)O2)c(=O)n1` the Potency was “inactive”.
With `Clc1ccc(C(c2ccccc2Cl)C(Cl)Cl)cc1` (configuration not stated) the Potency was 66.8 µM (active).

Test system: not listed separately
Assay: qHTS assay for small molecule activators of the nuclear factor-kappa B (NF-kB) signaling pathway (AID 651749; active means well fitted activation curve with a large enough effect in the signal ratio; the % refers to the signal ratio)
Conditions: NF-kB-bla ME-180 cells, beta-lactamase FRET ratio, 16 h; active compounds read high
How it was run: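 Human ME-180 cervical cells with an NF-kB-bla construct; compounds added via 23 nL pin transfer, DMSO as vehicle; incubation 16 hr. Reporter activity measured by FRET disruption.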
With `Cc1cn([C@H]2C[C@H](N=[N+]=[N-])[C@@H](CO)O2)c(=O)[nH]c1=O` the activation was 0.977% (inactive) and -0.0662% (inactive).
In the case of `Cn1c(=O)c2[nH]cnc2n(C)c1=O`, the activation is reported as 0.41% (inactive).
In the case of `Nc1ccn([C@H]2CC[C@@H](CO)O2)c(=O)n1`, the activation is reported as -0.557% (inactive) and 0.274% (inactive).
In the case of `COc1cc2c(c(OC)c1OC)-c1ccc(OC)c(=O)cc1[C@@H](NC(C)=O)CC2`, the activation is reported as 2.95% (inactive) and 1.58% (inactive) and 1.39% (inactive).
For `Clc1ccc(C(c2ccccc2Cl)C(Cl)Cl)cc1` (configuration not stated), the activation was 2.3% (inactive).

Molecular target: Tumor necrosis factor (Homo sapiens) (UniProt P01375)
Sequence (P01375 whole entry, looked up): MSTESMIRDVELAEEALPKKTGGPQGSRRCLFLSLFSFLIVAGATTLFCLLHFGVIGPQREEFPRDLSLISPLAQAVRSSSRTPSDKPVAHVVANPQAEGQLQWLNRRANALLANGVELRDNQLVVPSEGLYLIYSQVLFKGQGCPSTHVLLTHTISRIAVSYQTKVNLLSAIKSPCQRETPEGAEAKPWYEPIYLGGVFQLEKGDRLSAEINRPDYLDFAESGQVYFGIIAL
Assay: qHTS assay to identify small molecules that stimulate Tumor Necrosis Factor-alpha (TNF-alpha) secretion (AID 651757; active means well fitted curve in the direction sought with a large enough effect in the signal ratio; the % refers to the signal ratio)
Conditions: Human cells, HTRF 665/615 ratio; series mostly up to 92.2 µM
How it was run: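 Secreted TNF-alpha quantified by TR-FRET sandwich of two labeled anti-TNF-alpha antibodies, incubated 3 hr at room temperature. Preceded by 17 hr, 37 C compound treatment of THP-1 cells at 3000 cells/well.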
With `Cc1cn([C@H]2C[C@H](N=[N+]=[N-])[C@@H](CO)O2)c(=O)[nH]c1=O` the outcome was “inactive”.
For `Cn1c(=O)c2[nH]cnc2n(C)c1=O`, the outcome was “inactive”.
In the case of `Nc1ccn([C@H]2CC[C@@H](CO)O2)c(=O)n1`, the outcome is reported as “inactive”.
In the case of `CC(COc1ccccc1)N(CCCl)Cc1ccccc1` (configuration not stated), the outcome is reported as “inactive”.
With `COc1ccc2c(c1)c(CC(=O)O)c(C)n2C(=O)c1ccc(Cl)cc1` the outcome was “inactive”.
In the case of `COc1cc2c(c(OC)c1OC)-c1ccc(OC)c(=O)cc1[C@@H](NC(C)=O)CC2`, the outcome is reported as “inactive”.
In the case of `CC(C)C(=O)Nc1ccc([N+](=O)[O-])c(C(F)(F)F)c1`, the outcome is reported as “inactive”.
For `Clc1ccc(C(c2ccccc2Cl)C(Cl)Cl)cc1` (configuration not stated), the outcome was “inactive”.
With `O=c1[nH]cc(F)c(=O)[nH]1` the outcome was “inactive”.
